Data: PubChem BioAssay (EPA / NIEHS)
Activity calls are given as the source filed them. Rule for the calls: active = hit-call score of the fitted dose curve at least 0.9, where 1 is the maximum; inconclusive = response in the unintended direction; inactive = score below 0.9.

The molecules below were run against Androgen Receptor/SRC-1 Co-activator, AR (gene 367) (UniProt P10275) (assay: OT_AR_ARSRC1_0960: Odyssey Thera (OT) 16-hour HEK293T Protein-Complementation Assay for Androgen Receptor/SRC-1 Co-activator (AID 2283353);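 note: actives raise the signal above DMSO so potency reflects increased AR and SRC-1 complex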).
How it was run: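 HEK293T cells stably expressing AR and SRC-1 fused to Venus YFP fragments, imaged 16 h after dosing. Nuclear/cytoplasmic fluorescence ratio at 488 nm from at least 400 cells per image; gain of signal relative to DMSO.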

Chain of Androgen Receptor/SRC-1 Co-activator, AR (gene 367) (P10275 whole entry, looked up, the tested form may be a part): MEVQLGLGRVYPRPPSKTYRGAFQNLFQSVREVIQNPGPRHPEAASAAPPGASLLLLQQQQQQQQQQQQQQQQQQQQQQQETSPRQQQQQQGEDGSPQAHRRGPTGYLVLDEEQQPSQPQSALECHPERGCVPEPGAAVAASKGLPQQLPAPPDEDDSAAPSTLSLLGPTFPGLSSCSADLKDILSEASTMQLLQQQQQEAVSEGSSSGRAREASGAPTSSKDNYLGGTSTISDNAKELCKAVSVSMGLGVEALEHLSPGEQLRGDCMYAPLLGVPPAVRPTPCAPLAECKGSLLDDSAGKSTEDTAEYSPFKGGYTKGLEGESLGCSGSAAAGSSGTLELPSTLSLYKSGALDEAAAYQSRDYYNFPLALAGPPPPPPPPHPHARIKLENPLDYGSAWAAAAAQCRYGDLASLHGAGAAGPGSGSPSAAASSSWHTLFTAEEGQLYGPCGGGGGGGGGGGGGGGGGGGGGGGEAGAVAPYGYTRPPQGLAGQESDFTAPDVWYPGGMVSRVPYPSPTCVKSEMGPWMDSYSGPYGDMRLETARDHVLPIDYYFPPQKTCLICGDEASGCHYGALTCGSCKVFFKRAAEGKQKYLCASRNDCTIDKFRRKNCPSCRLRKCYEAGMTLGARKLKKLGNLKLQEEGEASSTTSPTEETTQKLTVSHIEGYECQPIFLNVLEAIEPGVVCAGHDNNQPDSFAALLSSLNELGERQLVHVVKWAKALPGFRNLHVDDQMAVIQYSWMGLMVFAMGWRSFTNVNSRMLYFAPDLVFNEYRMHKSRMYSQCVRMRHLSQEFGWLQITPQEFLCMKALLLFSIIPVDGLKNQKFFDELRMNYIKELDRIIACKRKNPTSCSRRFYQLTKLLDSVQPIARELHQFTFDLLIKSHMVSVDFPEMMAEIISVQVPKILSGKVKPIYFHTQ

Row | Compound | AC50 | outcome
1 | Oc1ccc(Cl)cc1Cc1cc(Cl)ccc1O | 29.6 µM (active) | –
2 | O=c1cc(-c2ccccc2)oc2ccccc12 | – | inactive
3 | CC(C)c1ccc2c(C(C)C)cc(C(C)C)c(S(=O)(=O)O)c2c1 | – | inactive
